The campaign covered roughly 5,300 compounds. About 130 (2.5%) showed an effect of 50% or more. The sample as a whole holds a higher share of strong results than the screen did.
Test system: M. mycetomatis strain mm55
Conditions: primary screen, metabolic activity vs growth control; 96 h, 2 µM; inhibitor

Row | SMILES | % viability
1 | CN(C)c1ccc(C(=C2C=CC(=[N+](C)C)C=C2)c2ccc(N(C)C)cc2)cc1 [ONC0000415, gentian violet] | 35.99%
2 | O=C(Nc1ccc(Cl)cc1)Nc1ccc(Cl)c(Cl)c1 [ONC0003407, triclocarban] | 109.1%
3 | O=[N+]([O-])c1ccccc1S(=O)(=O)NC[C@H]1CC[C@H](CNCC2CCc3ccccc3C2)CC1 (stereo partly drawn) [ONC0000121, ntncb] | 80.22%
4 | O=C(O)/C=C\c1c[nH]cn1 [ONC0002668, cisurocanic acid] | 45.73%
5 | NCCC(=O)N[C@@H](Cc1cnc[nH]1)C(=O)O [ONC0002788, carnosine] | 115.1%
6 | C[C@]12CC[C@@H]3c4ccc(O)cc4CC[C@H]3[C@@H]1CC[C@@H]2OC(=O)CCC1CCCC1 [ONC0000738, estradiol cypionate] | 84.11%
7 | O=c1[nH]c(=O)c2[nH]c(=O)[nH]c2[nH]1 [ONC0003522, uricacid] | 130.7%
8 | COC(=O)c1cc(OC)c2c(c1-c1c(CO)cc(OC)c3c1OCO3)OCO2 [ONC0002187, bicyclol] | 70.1%
9 | CCC(C)CC(C)CCCCCCCCC(=O)N[C@H]1C[C@@H](O)[C@@H](NCCN)NC(=O)[C@@H]2[C@@H](O)CCN2C(=O)[C@H]([C@H](O)CCN)NC(=O)[C@H]([C@@H](O)[C@H](O)c2ccc(O)cc2)NC(=O)[C@@H]2C[C@@H](O)CN2C(=O)[C@H]([C@@H](C)O)NC1=O (stereo partly drawn) [ONC0002201, caspofungin acetate] | 69.7%
10 | Cc1cn([C@H]2O[C@@H](CO)[C@H](O)[C@@H]2F)c(=O)[nH]c1=O [ONC0004549, clevudine levovir] | 61.35%
11 | FCc1ccc(OCCOc2ccc(Cl)cc2Cl)c(Cl)n1 [ONC0000095, cym50260] | 81.52%
12 | COc1cc2nc(N3CCCN(C)CC3)nc(NC3CCN(Cc4ccccc4)CC3)c2cc1OC [ONC0004534, bix 01294] | 44.63%
13 | CCCCC(=O)O[C@H]1CC[C@H]2[C@@H]3CCc4cc(O)ccc4[C@H]3CC[C@]12C [ONC0000727, estradiol valerate] | 49.76%
14 | CC(=O)O[C@@H]1CC[C@@]2(C)[C@@H](CC[C@]3(C)[C@@H]2C(=O)C=C2[C@@H]4[C@@H](C)[C@H](C)CC[C@]4(C)CC[C@]23C)[C@@]1(C)C(=O)O [ONC0002083, akba] | 67.6%
15 | COc1cc(-c2ccc(/N=N/c3ccc4c(S(=O)(=O)O)cc(S(=O)(=O)O)c(N)c4c3O)c(OC)c2)ccc1/N=N/c1ccc2c(S(=O)(=O)O)cc(S(=O)(=O)O)c(N)c2c1O [ONC0002750, chicagoskyblue6b] | 94.85%
16 | CC(=O)Nc1ccc(OCC(O)CNC(C)C)cc1 (stereo not drawn) [ONC0002176, practolol] | 73.91%
